Results filed as inconclusive are left out. Activity calls are given as the source filed them. Rule for the calls: active = hit-call score of the fitted dose curve at least 0.9, where 1 is the maximum; inconclusive = response in the unintended direction; inactive = score below 0.9.
assay: ACEA_ER_AUC_viability: ACEA Biosciences xCELLigence Real-Time Cell Analysis on Estrogen Receptor Agonism for Viability (AID 2283782);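 note: continuous compound exposure with impedance area under curve over 80 h; hit means loss of impedance signal meaning reduced cell growth or viability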
Protocol: ACEA_ER is a cell-based, single-readout assay that uses T47D, a human breast cell line, with measurements taken at 80 hours after chemical dosing in a 96-well plate, although TO2 (mc0.srcf) used a 384-well plate. Differences in plate size can be ignored given data normalization.ACEA_ER_AUC_viability is one of two assay component(s) measured or calculated from the ACEA_ER assay. It is designed to make measurements of real-time cell-growth kinetics, a form of growth reporter, as detected with electrical impedance signals by Real-Time Cell Electrode Sensor (RT-CES) technology.Data from the assay component ACEA_ER_AUC_viability was analyzed in the positive analysis fitting direction relative to DMSO as the negative control and baseline of activity. Using a type of growth reporter, loss-of-signal activity can be used to understand changes in the viability. Furthermore, this assay endpoint can be referred to as a secondary readout, because this assay has produced multiple assay endpoints where this one serves a viability function. To generalize the intended target to other relatable targets, this assay endpoint is annotated to the cell cycle intended target family, where the subfamily is cytotoxicity.
The xCELLigence system Multi-E-Plate stations were used to measure the time-dependent response to chemicals. Each compound was tested in an eight-point, 1:4 serial dilution series starting at a maximum final concentration of 100 uM. A maximum starting concentration of 0.5% DMSO was present in the 100 uM chemical samples and was diluted along with the test article dilution series. The screen was performed in biological duplicate using two separate, 96-well, E-Plates 96 for each dilution series (n = 2). Positive controls (MG132 and E2) and a negative control (assay media) were tested in quadruplicate on each testing plate. Then, 0.5% and 0.125% DMSO were tested in duplicates in each plate to serve as solvent controls for the 2 highest concentrations of testing compounds: 100 uM and 25 uM. Reference compounds were tested with 8 concentrations with 1:5 serial dilutions. All screening was carried out by ACEA Biosciences, Inc. (San Diego, CA). T-47D cells purchased from ATCC were maintained in RPMI1640 media supplemented with 10% characterized fetal bovine serum (FBS). Before screening, T-47D cells were preconditioned in assay medium: phenol red-free RPMI1640 supplemented with 10% charcoal-stripped FBS. Cells were then detached and seeded in E-Plates 96 in assay medium. After overnight monitoring of growth once every hour, compounds were added to […] cells and remained in the medium until the end of the experiment. Cellular responses were then recorded once every 5 min for the first 5 h, and once every hour for an additional 100 h.

Row | SMILES | outcome | AC50
1 | CCCCCCCC(=O)OCCCCCC | inactive | 
2 | CN1C(=O)c2ccccc2C1=O | inactive | 
3 | CC(C)CCCCCCc1ccc(OCCOCCO)cc1 | inactive | 
4 | CCc1cc(Cc2cc(CC)cc(C(C)(C)C)c2O)c(O)c(C(C)(C)C)c1 |  | 11.7 µM (active)
5 | CCCOCCO | inactive | 
6 | OC[C@H]1O[C@@H]2O[C@H]3[C@H](O)[C@@H](O)[C@@H](O[C@H]4[C@H](O)[C@@H](O)[C@@H](O[C@H]5[C@H](O)[C@@H](O)[C@@H](O[C@H]6[C@H](O)[C@@H](O)[C@@H](O[C@H]7[C@H](O)[C@@H](O)[C@@H](O[C@H]8[C@H](O)[C@@H](O)[C@@H](O[C@H]9[C@H](O)[C@@H](O)[C@@H](O[C@H]1[C@H](O)[C@H]2O)O[C@@H]9CO)O[C@@H]8CO)O[C@@H]7CO)O[C@@H]6CO)O[C@@H]5CO)O[C@@H]4CO)O[C@@H]3CO | inactive | 
7 | C=C[Si]1(C)O[Si](C)(C=C)O[Si](C)(C=C)O[Si](C)(C=C)O1 (stereo not given) |  | 88 µM (active)
8 | CCOC(=O)CN | inactive | 
9 | CCCCOCC | inactive | 
10 | O=C1NC2NC(=O)NC2N1 (stereo not given) | inactive | 
11 | C=C(C)C(=O)OCCOC1CC2CC1C1C=CCC21 (stereo not given) |  | 48.6 µM (active)
12 | O=C(O)c1cccnc1C(=O)O | inactive | 
13 | CS(=O)(=O)c1ccc(Cl)cc1 | inactive | 
14 | C=C(C#N)C(=O)OCC |  | 78.9 µM (active)
15 | CC(=O)O[C@@H]1CC2CCC1(C)C2(C)C (stereo not given in full) | inactive | 
16 | CC(=O)CC(=O)Nc1ccc(C)cc1C | inactive | 
17 | COC(=O)C=C(C)CCC=C(C)C | inactive | 
18 | CCCCCCCCSCCO |  | 70.5 µM (active)
19 | COC(CC(C)CCCC(C)(C)O)OC (stereo not given) | inactive | 
20 | CC(C)NCC(O)COc1ccc(CC(N)=O)cc1 (stereo not given) | inactive | 

Row | SMILES | outcome | AC50
21 | COCCOCCOCCO | inactive | 
22 | CS(=O)(=O)OCCCCOS(C)(=O)=O | inactive | 
23 | CSCCC=O |  | 85.8 µM (active)
24 | NCC1CCCC(CN)C1 (stereo not given) | inactive | 
25 | C=CCCC(=O)/C=C/C1C(C)=CCCC1(C)C (stereo not given) |  | 68.8 µM (active)
26 | C=C(C)CNCC |  | 25.7 µM (active)
27 | Cc1cc(C)nc(NS(=O)(=O)c2ccc(N)cc2)n1 | inactive | 
28 | CC(=O)O[C@@H]1C[C@@H]2CC[C@@]1(C)C2(C)C | inactive | 
29 | Nc1ccc2c(O)cc(S(=O)(=O)O)cc2c1 | inactive | 
30 | c1ccc(CN(Cc2ccccc2)Cc2ccccc2)cc1 |  | 89 µM (active)
31 | CCCC(=O)OCCc1ccccc1 |  | 25.7 µM (active)
32 | CCCCCC(=O)CC | inactive | 
33 | N#Cc1cscn1 | inactive | 
34 | COc1ccc(N)c([N+](=O)[O-])c1 | inactive | 
35 | CCCC[O][Al]([O]CCCC)[O]CCCC |  | 59.3 µM (active)
36 | C=CC(C)C#N (stereo not given) | inactive | 
37 | CCOC(=O)C1OC1c1ccccc1 (stereo not given) | inactive | 
38 | Cc1ccc(N)c(S(=O)(=O)O)c1 | inactive | 
39 | CC(C)=CCCC(C)CC(=O)O (stereo not given) | inactive | 
40 | O=CCc1ccccc1 |  | 78.6 µM (active)

Source: PubChem BioAssay (EPA / NIEHS)
